# Measurements from PubChem BioAssay AID492992 (Johns Hopkins Ion Channel Center, 2010).
# In all, about 4,900 compounds went through this assay and about 2,100 (43%) were called active.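 Rule for the calls: active = thallium signal inhibited by more than 5 SD of the compound-free buffer control wells, on both duplicate plates; inactive = the rest.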 The set was probably picked from earlier hits. A selection follows.
# Biological target: Potassium channel subfamily K member 9 (Homo sapiens) (UniProt Q9NPC2)
# Sequence (Q9NPC2 whole entry, looked up): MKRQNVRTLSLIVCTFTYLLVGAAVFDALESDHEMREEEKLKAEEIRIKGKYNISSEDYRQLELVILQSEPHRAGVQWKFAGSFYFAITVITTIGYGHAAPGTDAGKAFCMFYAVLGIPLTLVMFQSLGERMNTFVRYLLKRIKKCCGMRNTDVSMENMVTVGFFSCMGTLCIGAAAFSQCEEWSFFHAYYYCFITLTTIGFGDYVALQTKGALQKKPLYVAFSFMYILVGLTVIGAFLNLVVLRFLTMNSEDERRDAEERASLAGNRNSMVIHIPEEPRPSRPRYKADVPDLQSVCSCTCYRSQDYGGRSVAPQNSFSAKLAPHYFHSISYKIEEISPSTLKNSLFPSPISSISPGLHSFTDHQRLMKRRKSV
# Experiment: KCNK9 potassium channel inhibitors, confirmation, HEK293 cells, thallium flux, duplicate (AID 492992);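 for inhibition: 0% = assay buffer control wells without compound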
# Settings: FluxOR thallium flux fluorescence, at 10 µM; active compounds read high
row,Compound,inhibition
1,CCOC(=O)C1=C(C)Nc2sc(C(=O)c3ccc(Br)cc3)c(N)c2C1c1ccc(C(=O)OC)cc1 (stereo not drawn),31% (active)
2,O=C(Cc1ccccc1)n1nc(-c2ccccc2)nc1NCc1ccco1,inactive
3,CC(C)(C)NC(=O)NC(=O)CN1CCC(Cc2ccccc2)CC1,inactive
4,Cc1ccc(C(=O)/C=C/c2c(C)nn(-c3ccccc3)c2Cl)cc1,inactive
5,COc1cccc2cc(C(C)N(CCCN3CCOCC3)C(=O)Nc3ccc(Cl)cc3)oc12 (stereo not drawn),42.5% (active)
6,O=c1cc(CN2CCN(c3cccc(Cl)c3)CC2)c2cc3c(cc2o1)CCCC3,inactive
7,CCC/C=C(\CCC)C(NC(=O)Cc1ccccc1)c1ccc(C(=O)OC)cc1 (stereo not drawn),67% (active)
8,Cc1cccc(N2CCN(C(=O)c3cccc(S(=O)(=O)N4CCc5ccccc5C4)c3)CC2C)c1 (stereo not drawn),inactive
9,CCc1nnc(NS(=O)(=O)c2ccc(NC(=S)NC(=O)/C=C/c3cccs3)cc2)s1,inactive
10,CCCCn1ccnc1C(=O)c1cccc(S(=O)(=O)N2c3ccccc3CC2C)c1 (stereo not drawn),62% (active)
11,CC(C)C(=O)Nc1cccc(NC(=S)NC(=O)C(c2ccccc2)c2ccccc2)c1,52% (active)
12,COc1ccc(C(C)=O)cc1COc1ccc(Cl)c(C)c1,46% (active)
13,CCCCN(Cc1ccccc1)C(=O)C1CCN(Cc2sccc2C)CC1,inactive
14,COc1ccccc1C(c1nnnn1C(C)(C)C)N1CCN(Cc2ccccc2)CC1 (stereo not drawn),76% (active)
15,CCOc1ccccc1NC(=O)C12CC3CC(C1)CC(c1ccc(C)cc1)(C3)C2,inactive
16,CCOC(=O)N1CCN(C(=O)COc2ccc3oc4c(c3c2)CCCC4)CC1,inactive
17,COC(C(=O)Nc1ccc(S(=O)(=O)Nc2ccc(C)c(C)c2)cc1)c1ccccc1 (stereo not drawn),inactive
18,O=C(CSCc1ccc(Cl)cc1)N1CCN(Cc2ccc3c(c2)OCO3)CC1,inactive
19,CCCCCCCCn1c2c(c(=N)c3c1CCC3)CCCC2,62.5% (active)
20,O=C(NNc1ccccc1Cl)C(O)(c1cccc(C(F)(F)F)c1)c1cccc(C(F)(F)F)c1,44% (active)
21,Cc1nc(N2CCN(c3ccccn3)CC2)c2c(C)c(C(=O)Nc3ccc(F)c(Cl)c3)sc2n1,48.5% (active)
22,CCCC1=Nc2cc(C(=O)NCc3ccco3)ccc2Sc2ccccc21,31.5% (active)
23,O=C(COc1ccc(Cl)cc1Cl)N/N=C/c1ccccn1,47% (active)
24,CCn1cnc2scc(-c3ccc(C)c(C)c3)c2c1=O,inactive
25,Cc1ccc(S(=O)(=O)N2CCN(C(=O)COC(=O)c3c(C)cc(C)cc3C)CC2)c(C)c1,inactive

row,Compound,inhibition
1,COC(=O)c1sc(-c2ccc(C(C)(C)C)cc2)cc1NC(=O)/C=C/C(=O)O,inactive
2,CCOC(=O)c1c(NC(=O)CSc2cn(CC)c3ccccc23)sc2c1CCC2,inactive
3,O=C1/C(=C/c2ccc3c(c2)OCO3)CCC/C1=C\c1ccc2c(c1)OCO2,inactive
4,O=[N+]([O-])c1ccc(N2CCN(CC(O)COc3ccccc3)CC2)cc1 (stereo not drawn),inactive
5,Cc1ccccc1CSCCNC(=O)c1ccc(N(C)S(=O)(=O)c2ccccc2)cc1,inactive
6,COc1ccc(-c2noc(CSc3ccc(C)cc3)n2)cc1,inactive
7,O=C(Nc1cc(Cl)cc(Cl)c1)C(NCCCO)c1ccccc1 (stereo not drawn),inactive
8,Clc1ccc(Cl)c(Oc2ccc(Oc3nc(Cl)ccc3Cl)cc2)n1,inactive
9,Cc1ccc(C(=O)c2c(NC(=O)c3ccncc3)sc3c2CCCC3)cc1,inactive
10,Cc1ccc(C2=Nc3c(ccc4ccccc34)C(c3ccncc3)=NN2)cc1,68.5% (active)
11,CCOC(=O)C1(CCOc2ccccc2)CCN(Cc2cc(OC)c(O)cc2Cl)CC1,inactive
12,CCOC(=O)C(C)n1cnc2scc(-c3ccc(C)c(C)c3)c2c1=O (stereo not drawn),inactive
13,O=C(/C=C/NNC(=O)c1cccc(Br)c1)c1ccccc1,60% (active)
14,O=C(Nc1ccc(Br)c2cccnc12)c1ccc(Cn2cc([N+](=O)[O-])cn2)o1,inactive
15,Cc1ccc(C)c(NC(=S)NNC(=S)Nc2ccc(C(C)C)cc2)c1,inactive
16,CCCCCn1c(=O)c(C(=O)OCC)c(Cl)c2ccccc21,45.5% (active)
17,O=C(Oc1ccc(Br)cc1C(=S)N1CCOCC1)c1cccc([N+](=O)[O-])c1,50% (active)
18,COc1cccc(-c2cc3nc4c(c(N5CCC6(CC5)OCCO6)n3n2)CCCC4)c1,inactive
19,Cc1cc(Cl)ccc1C(=O)C1CCCN(C(=O)CCN2CCCO2)C1 (stereo not drawn),inactive
20,COc1cccc(COc2ccc(N(C)S(=O)(=O)c3ccccc3)cc2)c1,50% (active)
21,O=C(NCc1ccco1)c1ccc(NS(=O)(=O)c2cccc([N+](=O)[O-])c2)cc1,inactive
22,Cc1ccc(Cn2ccc(NC(=O)c3cc(C(C)C)on3)n2)cc1,inactive
23,COc1ccccc1N1CCN(c2ncnc3sc(C)c(-c4ccccc4)c23)CC1,56% (active)
24,Cc1ccnc(N2CCN(C(=O)CSc3nc4ccccc4nc3N3CCCCC3)CC2)c1,inactive
25,CCCCN(CC)C(=O)C1CCCN(S(=O)(=O)c2cccc3nsnc23)C1 (stereo not drawn),inactive

row,Compound,inhibition
1,O=C(NCCCc1ccccc1)c1cc(COc2c(F)cccc2F)on1,inactive
2,CCCCCCCCCCOC(=O)Cn1c(COc2ccc(C)cc2)[n+](C)c2ccccc21,65% (active)
3,Cc1[nH][nH]c(=O)c1C(c1ccc(-c2ccc(Cl)cc2)o1)c1c(C)[nH][nH]c1=O,inactive
4,O=C(N/N=C/c1ccccn1)c1cccc(NC(=O)c2ccc(Cl)cc2)c1,48% (active)
5,C=CCN(N=Nc1cccc([N+](=O)[O-])c1)c1cccc([N+](=O)[O-])c1,57.5% (active)
6,CC1=C/C(=N\OS(=O)(=O)c2ccccc2)C=CC1=O,inactive
7,CC1(C)CC(N2CCN(C(c3ccccc3)c3ccccc3)CC2)=CC(=[N+]2CCCCC2)C1,68% (active)
8,Cc1ccc(CN2CCN(/N=C/c3ccco3)CC2)c(C)c1,inactive
9,Cc1ccc(NC2CCCN(C(=O)CCC3(C)CC3)C2)cc1C (stereo not drawn),inactive
10,O=C(Cn1cc(C(=O)c2cccs2)c2ccccc21)NCc1cccs1,39% (active)
11,C/C(=N\NC(=S)Nc1ccc(C)cc1)c1cc2ccccc2o1,inactive
12,Cc1cccc(NC(=O)c2sc3nc4c(c(-c5ccco5)c3c2N)CCC4)c1,58.5% (active)
13,Cc1ccc(-c2csc(NCCc3nc4cc(Cl)c(Cl)cc4n3CCOCCO)n2)cc1,54% (active)
14,CCCCOC(=O)CCCc1ccc([N+](=O)[O-])cc1[N+](=O)[O-],inactive
15,Fc1ccc(Cn2nnnc2C(c2cccs2)N2CCCCCC2)cc1 (stereo not drawn),49% (active)
16,CC1CCN(C(=O)c2ccc(CSc3ccc(Cl)cc3)cc2)CC1,inactive
17,O=C1/C(=C/c2ccc(F)cc2)SC(=S)N1NS(=O)(=O)c1ccccc1,inactive
18,CCCOc1ccc2c3c(c(=O)oc2c1OCCC)CCC3,66.5% (active)
19,COc1ccc(C(=O)NN2C(=O)C3C(c4ccccc4)C=CC(c4ccccc4)C3C2=O)cc1 (stereo not drawn),inactive
20,COc1cccc(-c2nn(C)c3sc(C(=O)N4CCN(c5ccccc5)CC4)cc23)c1,inactive
21,CCOC(=O)Cc1cc(=O)[nH]c(=O)[nH]1,25% (active)
22,O=C(NC1Cc2ccccc2C1)c1cc(COc2cccc(C(F)(F)F)c2)on1,inactive
23,CSc1cccc(NC(=S)N(C(C)C)C(C)c2ccccn2)c1 (stereo not drawn),66.5% (active)
